# Results as given in PubChem BioAssay (Tox21).
# Several values for one entry are separate records, joined by “and”; a condition that tells them apart may be missing. Equal entries are not always repeated. Inconclusive results are not listed. A call without a number means that no potency is given here. Activity calls are given as the source filed them. Unless noted, calls come from the whole dose curve; as a rule, active = well fitted curve in the direction sought with a large enough effect in the repeat runs; inconclusive = weak or mixed curves; inactive = no such curve, though single readings can be large; an effect the other way counts as inactive or inconclusive.
# Target: Retinoic acid receptor RXR-alpha (Homo sapiens) (UniProt P19793)
# Sequence (P19793 whole entry, looked up): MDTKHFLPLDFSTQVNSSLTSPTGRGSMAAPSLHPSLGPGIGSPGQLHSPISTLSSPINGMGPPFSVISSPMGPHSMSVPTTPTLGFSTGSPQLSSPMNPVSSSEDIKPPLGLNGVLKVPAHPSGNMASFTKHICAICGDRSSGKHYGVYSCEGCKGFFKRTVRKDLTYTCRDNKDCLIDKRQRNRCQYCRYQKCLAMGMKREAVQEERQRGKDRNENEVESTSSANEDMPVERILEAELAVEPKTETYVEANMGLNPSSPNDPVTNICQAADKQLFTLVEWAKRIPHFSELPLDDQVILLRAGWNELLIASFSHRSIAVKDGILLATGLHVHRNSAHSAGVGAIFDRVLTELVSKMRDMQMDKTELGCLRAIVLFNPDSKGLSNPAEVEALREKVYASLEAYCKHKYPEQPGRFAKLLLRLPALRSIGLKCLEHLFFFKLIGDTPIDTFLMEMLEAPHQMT
# Test: qHTS assay to identify small molecule agonists of the RXR signaling pathway (AID 1159527; calls by dose curve; note: nearly all actives have a fitted effect of over 35% in size)
# Details: HEK293T RXRa-UAS-bla, beta-lactamase ratio, 16 h; series mostly up to 76.8 µM
# Procedure, shortened: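 Reporter activation is measured as beta-lactamase activity via FRET substrate cleavage (emission 460/530 nm) in HEK 293T cells expressing an RXR-alpha-driven bla construct, following 16 hr compound exposure at 37 C.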
row,Structure (SMILES),Potency
1,CCCNC(=O)NS(=O)(=O)c1ccc(Cl)cc1,inactive
2,Cc1noc(NS(=O)(=O)c2ccc(N)cc2)c1C,inactive
3,NC(N)=NC(=O)c1nc(Cl)c(N)nc1N,inactive
4,CC(C)[C@@H]1CC[C@@H](C)C[C@H]1O,inactive

# Tested on: not listed separately
# Test: qHTS assay to identify small molecule agonists of the RXR signaling pathway - cell viability counter screen (AID 1159529); note: nearly all actives have a fitted effect of over 50% in size
# Details: RXR-alpha-bla HEK293T viability, CellTiter-Glo, 16 h; series mostly up to 76.8 µM
# Procedure, shortened: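 Tox21 10K compounds were tested for cytotoxicity against GeneBLAzer RXR-alpha HEK 293T cells grown in 2% charcoal-stripped FBS. Exposure lasted 16 hr at 37 C, 5% CO2; viability read by CellTiter-Glo luminescence.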
row,Structure (SMILES),Potency
1,C1N2CN3CN1CN(C2)C3,inactive
2,O=C(O)c1cccnc1,inactive
3,OC(Cn1cncn1)(Cn1cncn1)c1ccc(F)cc1F,inactive
4,CC(=O)NS(=O)(=O)c1ccc(N)cc1,inactive
5,CNC[C@H](O)c1cccc(O)c1,inactive
6,O=S(=O)(O)c1ccc2cc(O)ccc2c1,inactive
7,Cc1ccc(O)cc1,inactive
8,Cn1cc[nH]c1=S,inactive
9,Cn1c(=O)c2[nH]cnc2n(C)c1=O,inactive
10,COc1c2occc2cc2ccc(=O)oc12,inactive
11,NS(=O)(=O)c1cc(C(=O)O)c(NCc2ccco2)cc1Cl,inactive
12,O=C(C1CCCCC1)N1CC(=O)N2CCc3ccccc3C2C1 (stereo unspecified),inactive
13,Oc1ccc(/C=C/c2cc(O)cc(O)c2)cc1,inactive
14,CC(=O)Nc1nnc(S(N)(=O)=O)s1,inactive
15,Nc1ccn([C@H]2CC[C@@H](CO)O2)c(=O)n1,inactive
16,Nc1ccc(O)c(C(=O)O)c1,inactive
17,CCCCC(CC)COC(=O)/C=C/c1ccc(OC)cc1 (stereo unspecified),inactive
18,Cc1ccccc1C(OCCN(C)C)c1ccccc1 (stereo unspecified),inactive
19,Nc1ccc(S(=O)(=O)Nc2nccs2)cc1,inactive

row,Structure (SMILES),Potency
1,Cc1ccc(S(=O)(=O)NC(=O)NN2CCCCCC2)cc1,inactive
2,NC(=O)c1ccccc1O,inactive
3,CC(C)(Oc1ccc(C2CC2(Cl)Cl)cc1)C(=O)O (stereo unspecified),inactive
4,CC(O)C(=O)O (stereo unspecified),inactive
5,CCCCC1C(=O)N(c2ccccc2)N(c2ccccc2)C1=O,inactive
6,CCC1(c2ccccc2)C(=O)NCNC1=O,inactive
7,COc1ccc2[nH]cc(CCNC(C)=O)c2c1,inactive
8,CC(O)CN(CCN(CC(C)O)CC(C)O)CC(C)O (stereo unspecified),inactive
9,CCCN(CCC)S(=O)(=O)c1ccc(C(=O)O)cc1,inactive
10,NC(=O)c1cnccn1,inactive
11,O=C(O)CCCCCCCC(=O)O,inactive
12,Cc1cc(=O)n(-c2ccccc2)n1C,inactive
13,Nc1ccc(S(=O)(=O)c2ccc(N)cc2)cc1,inactive
14,CCCNC(=O)NS(=O)(=O)c1ccc(Cl)cc1,inactive
15,Cc1noc(NS(=O)(=O)c2ccc(N)cc2)c1C,inactive
16,CCCC(CCC)C(=O)O,inactive
17,NC(N)=NC(=O)c1nc(Cl)c(N)nc1N,inactive
18,CC(C)[C@@H]1CC[C@@H](C)C[C@H]1O,inactive

# Tested on: not listed separately
# Test: qHTS assay to identify small molecule antagonists of the retinoid acid receptor (RAR) signaling pathway - cell viability counter screen (AID 1159551); note: nearly all actives have a fitted effect of over 35% in size
# Details: C3RL4 cells viability, ATP luminescence (CellTiter-Glo), 6 h; series mostly up to 92.4 µM
# Procedure, shortened: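 ATP-based viability, C3RL4 cells, 6 h at 37 C with 1 uM final retinol co-added after compound; luminescence read 30 min post CellTiter-Glo, RT.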
row,Structure (SMILES),outcome
1,C1N2CN3CN1CN(C2)C3,inactive
2,O=C(O)c1cccnc1,inactive
3,OC(Cn1cncn1)(Cn1cncn1)c1ccc(F)cc1F,inactive
4,CC(=O)NS(=O)(=O)c1ccc(N)cc1,inactive
5,CNC[C@H](O)c1cccc(O)c1,inactive
6,O=S(=O)(O)c1ccc2cc(O)ccc2c1,inactive
7,Cc1ccc(O)cc1,inactive
8,Cn1cc[nH]c1=S,inactive
9,Cn1c(=O)c2[nH]cnc2n(C)c1=O,inactive
10,COc1c2occc2cc2ccc(=O)oc12,inactive
11,NS(=O)(=O)c1cc(C(=O)O)c(NCc2ccco2)cc1Cl,inactive
12,O=C(C1CCCCC1)N1CC(=O)N2CCc3ccccc3C2C1 (stereo unspecified),inactive
13,Oc1ccc(/C=C/c2cc(O)cc(O)c2)cc1,inactive
14,CC(=O)Nc1nnc(S(N)(=O)=O)s1,inactive
15,Nc1ccn([C@H]2CC[C@@H](CO)O2)c(=O)n1,inactive
16,Nc1ccc(O)c(C(=O)O)c1,inactive
17,CCCCC(CC)COC(=O)/C=C/c1ccc(OC)cc1 (stereo unspecified),inactive
18,Cc1ccccc1C(OCCN(C)C)c1ccccc1 (stereo unspecified),inactive
19,Nc1ccc(S(=O)(=O)Nc2nccs2)cc1,inactive

row,Structure (SMILES),outcome
1,Cc1ccc(S(=O)(=O)NC(=O)NN2CCCCCC2)cc1,inactive
2,NC(=O)c1ccccc1O,inactive
3,CC(C)(Oc1ccc(C2CC2(Cl)Cl)cc1)C(=O)O (stereo unspecified),inactive
4,CC(O)C(=O)O (stereo unspecified),inactive
5,CCCCC1C(=O)N(c2ccccc2)N(c2ccccc2)C1=O,inactive
6,CCC1(c2ccccc2)C(=O)NCNC1=O,inactive
7,COc1ccc2[nH]cc(CCNC(C)=O)c2c1,inactive
8,CC(O)CN(CCN(CC(C)O)CC(C)O)CC(C)O (stereo unspecified),inactive
9,CCCN(CCC)S(=O)(=O)c1ccc(C(=O)O)cc1,inactive
10,NC(=O)c1cnccn1,inactive
11,O=C(O)CCCCCCCC(=O)O,inactive
12,Cc1cc(=O)n(-c2ccccc2)n1C,inactive
13,Nc1ccc(S(=O)(=O)c2ccc(N)cc2)cc1,inactive
14,CCCNC(=O)NS(=O)(=O)c1ccc(Cl)cc1,inactive
15,Cc1noc(NS(=O)(=O)c2ccc(N)cc2)c1C,inactive
16,CCCC(CCC)C(=O)O,inactive
17,NC(N)=NC(=O)c1nc(Cl)c(N)nc1N,inactive
18,CC(C)[C@@H]1CC[C@@H](C)C[C@H]1O,inactive

# Tested on: not listed separately
# Test: qHTS assay to identify small molecule antagonists of the retinoic acid receptor (RAR) signaling pathway (AID 1159552; note: nearly all actives have a fitted effect of over 50% in size; note: potency is the fitted concentration of half-maximal effect)
# Details: C3RL4 RARE luciferase reporter, retinol-stimulated, 6 h; series mostly up to 92.4 µM
# Procedure, shortened: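 Overnight-plated C3RL4 reporter cells get compound, then retinol to 1 uM final; plates sit 6 hr at 37 C, 5% CO2. A luciferase reagent is added and light output recorded after 30 min at room temperature.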
row,Structure (SMILES),Potency
1,C1N2CN3CN1CN(C2)C3,inactive
2,CC(=O)NS(=O)(=O)c1ccc(N)cc1,inactive
3,CNC[C@H](O)c1cccc(O)c1,inactive
4,O=S(=O)(O)c1ccc2cc(O)ccc2c1,inactive
5,Cc1ccc(O)cc1,inactive
6,Cn1cc[nH]c1=S,inactive
7,COc1c2occc2cc2ccc(=O)oc12,inactive
8,O=C(C1CCCCC1)N1CC(=O)N2CCc3ccccc3C2C1 (stereo unspecified),inactive
9,Oc1ccc(/C=C/c2cc(O)cc(O)c2)cc1,49 µM (active) and 43.3 µM (active)
10,CC(=O)Nc1nnc(S(N)(=O)=O)s1,inactive
11,Nc1ccc(O)c(C(=O)O)c1,inactive
12,CCCCC(CC)COC(=O)/C=C/c1ccc(OC)cc1 (stereo unspecified),inactive
13,Cc1ccccc1C(OCCN(C)C)c1ccccc1 (stereo unspecified),inactive
14,Nc1ccc(S(=O)(=O)Nc2nccs2)cc1,inactive
15,Cc1ccc(S(=O)(=O)NC(=O)NN2CCCCCC2)cc1,inactive
16,NC(=O)c1ccccc1O,inactive
17,CC(C)(Oc1ccc(C2CC2(Cl)Cl)cc1)C(=O)O (stereo unspecified),inactive
18,CC(O)C(=O)O (stereo unspecified),inactive
19,CCCCC1C(=O)N(c2ccccc2)N(c2ccccc2)C1=O,inactive
20,CCC1(c2ccccc2)C(=O)NCNC1=O,inactive
21,CC(O)CN(CCN(CC(C)O)CC(C)O)CC(C)O (stereo unspecified),inactive
22,CCCN(CCC)S(=O)(=O)c1ccc(C(=O)O)cc1,inactive
23,O=C(O)CCCCCCCC(=O)O,inactive
24,Cc1cc(=O)n(-c2ccccc2)n1C,inactive
25,Nc1ccc(S(=O)(=O)c2ccc(N)cc2)cc1,inactive
26,CCCNC(=O)NS(=O)(=O)c1ccc(Cl)cc1,inactive
27,Cc1noc(NS(=O)(=O)c2ccc(N)cc2)c1C,inactive
28,CC(C)[C@@H]1CC[C@@H](C)C[C@H]1O,inactive
